# Reference: PubChem BioAssay
# Where “and” joins values, the source holds several entries; their conditions need not be identical. Equal entries are not always repeated. Results filed as inconclusive are left out. Calls of active or inactive are those of the source. Unless noted, no rule for the calls is given here.
# What was measured:
# [1] = target: ATP-dependent translocase ABCB1 (Homo sapiens) (UniProt P08183); assay: P-glycoprotein substrate transport blockade – cell-based (AID 377; in the data active = fluorescence slope change above about 50%); conditions: MDR1-expressing cells, fluorescent substrate accumulation slope; stronger effect = higher value; concentration not given here
# Chain of ATP-dependent translocase ABCB1 (Homo sapiens) (P08183 whole entry, looked up): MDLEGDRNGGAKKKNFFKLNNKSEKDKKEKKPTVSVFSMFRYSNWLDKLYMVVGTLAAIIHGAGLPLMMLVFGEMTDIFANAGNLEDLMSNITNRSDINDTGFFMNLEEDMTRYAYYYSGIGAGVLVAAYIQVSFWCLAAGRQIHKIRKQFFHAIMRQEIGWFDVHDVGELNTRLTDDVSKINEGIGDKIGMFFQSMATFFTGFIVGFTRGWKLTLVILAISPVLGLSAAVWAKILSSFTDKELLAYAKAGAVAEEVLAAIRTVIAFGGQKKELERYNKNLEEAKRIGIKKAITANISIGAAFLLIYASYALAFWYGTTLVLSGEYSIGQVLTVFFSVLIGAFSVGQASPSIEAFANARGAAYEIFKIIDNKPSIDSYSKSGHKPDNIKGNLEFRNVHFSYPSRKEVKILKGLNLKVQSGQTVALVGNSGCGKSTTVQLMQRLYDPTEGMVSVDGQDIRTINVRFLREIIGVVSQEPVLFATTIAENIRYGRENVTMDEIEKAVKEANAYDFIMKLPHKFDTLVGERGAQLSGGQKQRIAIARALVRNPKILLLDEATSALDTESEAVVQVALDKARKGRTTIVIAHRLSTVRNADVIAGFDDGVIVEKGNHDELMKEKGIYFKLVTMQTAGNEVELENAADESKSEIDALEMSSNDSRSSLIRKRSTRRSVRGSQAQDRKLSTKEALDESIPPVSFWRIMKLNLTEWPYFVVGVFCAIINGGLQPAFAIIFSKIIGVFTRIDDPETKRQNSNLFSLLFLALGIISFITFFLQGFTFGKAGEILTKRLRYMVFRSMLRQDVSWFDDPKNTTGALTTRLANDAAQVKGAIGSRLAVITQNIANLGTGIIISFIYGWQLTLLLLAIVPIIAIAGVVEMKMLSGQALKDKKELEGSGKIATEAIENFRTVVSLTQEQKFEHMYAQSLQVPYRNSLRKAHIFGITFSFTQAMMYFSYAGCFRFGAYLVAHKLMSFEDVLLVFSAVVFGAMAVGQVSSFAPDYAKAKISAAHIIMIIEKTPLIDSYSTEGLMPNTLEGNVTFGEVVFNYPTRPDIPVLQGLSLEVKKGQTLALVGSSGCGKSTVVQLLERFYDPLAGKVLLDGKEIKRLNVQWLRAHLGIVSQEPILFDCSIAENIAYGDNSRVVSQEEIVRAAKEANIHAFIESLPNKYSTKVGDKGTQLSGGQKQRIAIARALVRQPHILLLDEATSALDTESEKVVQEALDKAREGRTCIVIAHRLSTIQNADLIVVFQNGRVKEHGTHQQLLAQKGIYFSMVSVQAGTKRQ
# [2] = compounds altering circadian rhythm period length – cell-based, LOPAC library, luminescence reporter (AID 2774); conditions: circadian reporter cells, at 7 µM, actives lie on both sides;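 also: values are relative to mean of DMSO wells on each plate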
# [3] = compounds altering viability of human ES cells (AID 493140); conditions: human embryonic stem cell survival screen; stronger effect = higher value;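 also: cells exposed to compounds for four days before counting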
# [4] = test system: Hepatitis C virus NS3 helicase; assay: blockers of NS3h binding to ssDNA – biochemical, fluorescence polarization, LOPAC1280 library, primary screen (AID 687035; in the data active = inhibition above about 37%); conditions: Purified HCV NS3 helicase, Cy5-dT15 ssDNA binding fluorescence polarization; stronger effect = higher value; concentration not given here
# [5] = compounds altering Cy5-DNA-NS3h complex signal – biochemical, LOPAC1280, artefact control for HCV NS3 helicase inhibitor project (AID 687037); conditions: Cy5-DNA-NS3h complex fluorescence interference counterscreen
# [6] = signal quenchers or enhancers, Cy5 substrate/SSB – biochemical, NIH Clinical Collection, E. coli SSB, artefact control for HCV NS3 helicase inhibitor project (AID 743268); conditions: Cy5-oligo bound E. coli SSB, fluorescence interference
# [7] = test system: Hepatitis C virus NS3 helicase; assay: blockers of NS3h binding to DNA – biochemical, fluorescence polarization, NIH Clinical Collection, primary screen (AID 743270); conditions: NS3 helicase binding to Cy5-dT15 DNA, stronger effect = higher value, concentration not given here
# [8] = target: Single-stranded DNA-binding protein (Escherichia coli (strain K12)) (UniProt P0AGE0); assay: SSB-ssDNA binding inhibitors – biochemical, fluorescence polarization, NIH Clinical Collection, counter-screen for HCV NS3 helicase inhibitor project (AID 743271; in the data active = inhibition above about 28%); conditions: E. coli SSB-DNA binding, stronger effect = higher value, concentration not given here
# [9] = compounds distorting NS3 helicase fluorescence signal – biochemical, NIH Clinical Collection, artefact control for HCV NS3 helicase inhibitor project (AID 743272); conditions: fluorescence interference counterscreen, HCV NS3 helicase assay; stronger effect = lower value;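 also: HCV NS3 helicase with a Cy5 labelled single stranded DNA probe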
# [10] = test system: Neuropilin-2 / VEGF-C interaction (human); assay: small molecules blocking Neuropilin-2/VEGF-C interaction – biochemical, microplate binding format, z-score (AID 743281); conditions: microplate NRP2/VEGF-C binding assay; stronger effect = lower value
# [11] = Wnt pathway potentiators raising nuclear beta-catenin – imaging, WNT3A-conditioned medium, mouse C2C12, NPC library, primary screen (AID 1117326; in the data active = nuclear beta-catenin stimulation mostly above about 4.2%, no sharp cut-off; inactive = mostly below about 10%); conditions: stronger effect = higher value
# [12] = stimulators of insulin release from INS-1E, primary screen, cell-based, 5 mM glucose, NPC library (AID 1117329;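 active = compound raises insulin release from rat beta cells at 5 mM glucose, no numeric limit stated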); conditions: rat INS-1E insulin secretion, at 10 µM, stronger effect = higher value
# [13] = growth inhibition of GSK3B-pretreated HCT116 cells – cell-based, CellTiter-Glo, 0.2 to 20 µM (AID 1117336;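 active = compounds lowering colon cancer cell viability after pretreatment blocking the GSK3B kinase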); conditions: HCT116 viability after GSK3B inhibitor, at 20 µM, stronger effect = higher value
# [14] = inhibition of endothelial tube formation, primary screen, imaging, VEGF stimulated, CD31 staining, tube area, NPC library (AID 1117340;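 active = compound that reduces growth-factor-driven endothelial tube area in a mixed cell culture, no cutoff stated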); conditions: VEGF-stimulated ADSC/ECFC co-culture, at 10 µM, stronger effect = higher value
# [15] = GLP1 release stimulators, primary, NCI-H716, NPC library (AID 1117341;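 active = compound raises GLP1 secretion from the human gut endocrine cells, with no numeric limit stated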); conditions: NCI-H716 cells, at 10 µM, stronger effect = higher value
# [16] = HCT116 colon cancer cell growth inhibition, primary screen, CellTiter-Glo luminescence, NPC library (AID 1117342;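 active = compounds that lower survival of HCT116 colon cancer cells in the luminescence readout, no numeric limit stated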); conditions: at 20 µM (top of the series)
# [17] = reduced SW480 viability measured with CellTiter-Glo, NPC library, primary (AID 1117343;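 active = compounds that lower viability of the colon cancer cells in the luminescence readout, with no numeric limit stated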); conditions: CellTiter-Glo luminescence; at 20 µM (top of the series)
# [18] = NPC library primary testing for decreased DLD-1 cell viability via CellTiter-Glo (AID 1117346;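 active = compounds that lower survival of DLD-1 colon cancer cells in the luminescence readout, no cutoff given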); conditions: DLD-1 viability, CellTiter-Glo luminescence; at 20 µM (top of the series)
# [19] = target: 6-phosphogluconate dehydrogenase, decarboxylating (Homo sapiens) (UniProt P52209); assay: inhibition of human phosphogluconate dehydrogenase – biochemical, recombinant enzyme, NADPH absorbance, primary screen (AID 1159550;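 active = at least 20% inhibition of 6-phosphogluconate dehydrogenase activity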); conditions: recombinant 6PGD, NADPH absorbance 341 nm; at 10 µM; stronger effect = higher value
# Chain of 6-phosphogluconate dehydrogenase, decarboxylating (Homo sapiens) (P52209 whole entry, looked up): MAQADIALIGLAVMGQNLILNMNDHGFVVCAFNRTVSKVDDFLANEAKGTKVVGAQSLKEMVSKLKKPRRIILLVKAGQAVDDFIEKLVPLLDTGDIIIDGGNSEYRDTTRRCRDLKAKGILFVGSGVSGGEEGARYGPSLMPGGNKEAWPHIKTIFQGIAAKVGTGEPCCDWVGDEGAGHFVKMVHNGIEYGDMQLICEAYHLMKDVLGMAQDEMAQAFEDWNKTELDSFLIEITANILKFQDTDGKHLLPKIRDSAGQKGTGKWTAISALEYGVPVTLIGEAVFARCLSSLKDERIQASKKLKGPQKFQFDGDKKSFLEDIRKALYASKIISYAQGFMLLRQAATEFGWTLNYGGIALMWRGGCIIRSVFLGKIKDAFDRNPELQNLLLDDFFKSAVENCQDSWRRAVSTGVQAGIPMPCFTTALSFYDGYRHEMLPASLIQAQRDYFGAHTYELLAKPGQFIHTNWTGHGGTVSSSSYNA
# [20] = modulation of C. elegans fzo-1 (AID 1259413);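 also: fzo-1 mutant C. elegans worms in liquid wells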; conditions: C. elegans fzo-1 modulator screen, mean read-out; stronger effect = higher value
# [21] = EMT-state selective cytotoxicity in co-culture – imaging, PC-3E GFP, TEM4-18 mCherry, primary screen (AID 1345086;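 active = compounds killing one labelled cell type while sparing the other, by normalised counts and ratio limits, not self-fluorescent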;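 also: cells exposed to compound for 72 h before imaging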;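 as to red/green cell ratio (normalised): normalised mesenchymal count divided by normalised epithelial count so high means epithelial killing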); conditions: PC-3E GFP / TEM4-18 mCherry co-culture, imaging cell counts, at 1 µM
# [22] = test system: Aerobactin synthetase IucA (Klebsiella pneumoniae); assay: inhibition of K. pneumoniae IucA enzyme – biochemical, Tocris library, absorbance (AID 1345561); conditions: purified IucA enzyme assay, absorbance (OD) read-out; stronger effect = lower value;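 tested at 8 µM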;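 also: 100% = enzyme without compound and 0% = no enzyme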
# [23] = viability loss in pontine glioma line – cell-based, SU-DIPG-XVII, MIPE5.0, CellTiter-Glo, qHTS, dose response (AID 1347060; cut-off not given, nearly all actives have AC50 up to about 26 µM); conditions: CellTiter-Glo ATP luminescence
# [24] = viability loss in pontine glioma line – cell-based, SU-DIPG-XIII, MIPE4.0, CellTiter-Glo, qHTS, dose response (AID 1347061; cut-off not given, nearly all actives have AC50 up to about 37 µM;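 also: cells exposed to compound for 48 hours before readout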); conditions: CellTiter-Glo ATP luminescence
# [25] = viability loss in pontine glioma line – cell-based, JHH-DIPG-1, MIPE4.0, CellTiter-Glo, qHTS, dose response (AID 1347062; cut-off not given, nearly all actives have AC50 up to about 27 µM); conditions: JHH-DIPG-1 viability, CellTiter-Glo ATP luminescence
# [26] = viability loss in pontine glioma line – cell-based, SU-DIPG-XIII, MIPE5.0, CellTiter-Glo, qHTS, dose response (AID 1347064; cut-off not given, nearly all actives have AC50 up to about 23 µM); conditions: CellTiter-Glo ATP luminescence
# [27] = growth inhibition of DIPG cells – cell-based, MIPE4.0 library, CellTiter-Glo luminescence, qHTS (AID 1347066; cut-off not given, nearly all actives have AC50 up to about 30 µM;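 also: cells exposed to compound for 48 hours before readout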); conditions: SU-DIPG-VI viability, CellTiter-Glo ATP luminescence
# [28] = growth inhibition of DIPG cells – cell-based, MIPE5.0 library, qHTS (AID 1347068; cut-off not given, nearly all actives have IC50 up to about 30 µM;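 as to IC50: cells exposed to compound for 48 hours before viability readout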); conditions: SU-DIPG-XXV viability
# [29] = blockers of cellular phospholipid synthesis – cell-based, LOPAC library, screen 4, primary screen (AID 1347384); conditions: animal cells, phospholipid biosynthesis inhibition screen; at 10 µM
# [30] = MELAS cybrid and Rieske KO viability enhancers – cell-based, MELAS cybrids, Rieske KO mouse fibroblasts, CellTiter-Glo, primary screen (AID 1508586;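 active = mean z-score across replicates of 1.96 or higher in either the MELAS or the Rieske mutant cell line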;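 also: z relative to plate mean and SD of compound and empty wells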); conditions: low glucose
# [31] = target: NAD(+) hydrolase SARM1 (Homo sapiens) (UniProt Q6SZW1); assay: blocking NAD cleavage by SARM1 SAM-TIR – cell lysate, NAD-Glo luminescence (AID 1508614;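 active = compound whose remaining NAD level is above about 45 nM, limit read from the data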;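 also: higher remaining NAD means stronger inhibition of SARM1 NADase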); conditions: SAM-TIR HEK293T lysate NADase, at 1 µM, stronger effect = higher value
# Chain of NAD(+) hydrolase SARM1 (Homo sapiens) (Q6SZW1 whole entry, looked up): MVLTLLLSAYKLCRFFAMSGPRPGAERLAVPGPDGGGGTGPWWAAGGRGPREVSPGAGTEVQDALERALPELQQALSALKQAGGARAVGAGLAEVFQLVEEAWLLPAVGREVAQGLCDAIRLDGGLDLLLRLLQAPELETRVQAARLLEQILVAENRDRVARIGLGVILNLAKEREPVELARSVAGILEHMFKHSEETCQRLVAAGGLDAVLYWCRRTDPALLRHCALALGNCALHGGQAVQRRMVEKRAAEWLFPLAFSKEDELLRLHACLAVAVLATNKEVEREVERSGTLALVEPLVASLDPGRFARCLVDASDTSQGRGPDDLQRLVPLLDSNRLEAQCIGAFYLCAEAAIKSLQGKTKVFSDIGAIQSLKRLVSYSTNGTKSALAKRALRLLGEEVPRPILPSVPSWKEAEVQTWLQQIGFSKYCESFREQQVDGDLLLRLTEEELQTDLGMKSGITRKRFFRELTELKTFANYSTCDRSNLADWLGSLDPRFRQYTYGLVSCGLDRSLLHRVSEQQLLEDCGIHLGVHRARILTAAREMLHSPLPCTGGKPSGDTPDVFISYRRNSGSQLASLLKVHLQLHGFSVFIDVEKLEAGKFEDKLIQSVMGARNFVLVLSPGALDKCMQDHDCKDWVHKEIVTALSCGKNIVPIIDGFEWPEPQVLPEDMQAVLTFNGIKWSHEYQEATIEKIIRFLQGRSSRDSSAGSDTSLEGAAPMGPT
# [32] = P. berghei load reduction in hepatocytes – cell-based, HepG2, luciferase luminescence, HepG2 viability, primary screen (AID 624349; in the data active = parasite load remaining mostly below about 12%, no sharp cut-off; inactive = mostly above about 10%;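 also: 100% = mean of DMSO negative control wells on the same plate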); conditions: P. berghei liver stage in HepG2, luciferase luminescence, concentration not given here; parasite load remaining: stronger effect = lower value; viability: measured here: HepG2 viability without parasites
# [33] = viability loss in pontine glioma line – cell-based, SU-DIPG-IV, MIPE4.0, CellTiter-Glo, qHTS, dose response (AID 1347063; cut-off not given, nearly all actives have AC50 up to about 30 µM;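 also: compound exposure lasted 48 hours before the viability readout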); conditions: CellTiter-Glo ATP luminescence
# [34] = viability loss in pontine glioma line – cell-based, SU-DIPG-XXV, MIPE5.0, CellTiter-Glo, qHTS, dose response (AID 1347065; cut-off not given, nearly all actives have AC50 up to about 26 µM;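 also: cells exposed to compound for 48 hours before ATP readout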); conditions: CellTiter-Glo ATP luminescence
# [35] = JHH-DIPG-1 glioma cell viability, MIPE5.0 library, CellTiter-Glo luminescence, qHTS (AID 1347067; cut-off not given, nearly all actives have AC50 up to about 26 µM;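 also: cells exposed to compound for 48 hours before readout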); conditions: JHH-DIPG-1 glioma viability, CellTiter-Glo ATP luminescence
# [36] = viability loss with induced miR-34 in A549 – imaging, A549 dox-inducible miR-34, nuclei and caspase counts, primary screen (AID 1347080;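 active = compounds whose cell count with miR-34 switched on is under 0.7 times the count with it off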); conditions: A549 miR-34 inducible, Hoechst nuclei count, 48 h
# [37] = target: Mitogen-activated protein kinase 7 (Homo sapiens) (UniProt Q13164); assay: Gal4-ERK5 driven luciferase induction – cell-based, HTS, primary screen (AID 1508626;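 active = luciferase signal above three times the same-plate solvent-only control wells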;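 also: luciferase driven by Gal4-ERK5 fusion binding five Gal4 sites before minimal TATA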); conditions: HeLa Gal4-ERK5 transactivation, 18 h, at 5 µM, stronger effect = higher value
# Chain of Mitogen-activated protein kinase 7 (Homo sapiens) (Q13164 whole entry, looked up, the tested form may be a part): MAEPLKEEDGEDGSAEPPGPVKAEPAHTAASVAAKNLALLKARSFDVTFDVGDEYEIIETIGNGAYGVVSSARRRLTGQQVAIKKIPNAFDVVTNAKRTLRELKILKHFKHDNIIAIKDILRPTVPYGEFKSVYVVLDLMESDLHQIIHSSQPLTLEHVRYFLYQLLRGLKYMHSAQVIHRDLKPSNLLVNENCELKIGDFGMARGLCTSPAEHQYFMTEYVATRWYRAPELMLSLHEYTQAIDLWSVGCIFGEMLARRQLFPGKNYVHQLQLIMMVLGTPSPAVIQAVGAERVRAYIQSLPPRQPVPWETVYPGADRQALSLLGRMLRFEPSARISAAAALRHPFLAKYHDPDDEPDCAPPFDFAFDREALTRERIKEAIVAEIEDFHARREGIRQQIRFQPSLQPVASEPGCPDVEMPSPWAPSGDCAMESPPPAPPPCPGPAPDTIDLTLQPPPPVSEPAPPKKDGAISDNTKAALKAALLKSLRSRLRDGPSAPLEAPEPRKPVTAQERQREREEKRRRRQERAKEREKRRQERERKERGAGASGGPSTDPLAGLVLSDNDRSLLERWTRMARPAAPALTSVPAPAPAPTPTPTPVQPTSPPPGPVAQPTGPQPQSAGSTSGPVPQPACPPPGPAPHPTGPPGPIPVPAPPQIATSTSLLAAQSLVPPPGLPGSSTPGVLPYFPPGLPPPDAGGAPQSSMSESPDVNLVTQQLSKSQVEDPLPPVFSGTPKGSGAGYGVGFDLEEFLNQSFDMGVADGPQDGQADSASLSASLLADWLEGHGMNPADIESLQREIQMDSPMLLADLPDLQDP
# [38] = galactose survival enhancers in mitochondrial complex I cybrids – cell-based, galactose medium, ATP luminescence, primary screen (AID 1645843;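 active = z-score of at least 1.8 in each of two replicates, scored against plate mean and spread of sample wells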;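 also: positive z means more ATP and so rescue of galactose-driven cybrid death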); conditions: complex I mutant cybrid cells, 72 h, stronger effect = higher value
# F380Y = assay: BK channel mutant inhibitors and activators – cell-based, U2OS BacMam, thallium flux, beta subunits, selectivity assay, profiling panel (AID 1259406;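 active = thallium flux through the channel raised or lowered by more than 3 SD from vehicle-only wells, actives on both sides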;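 also: initial slope of Thallos dye fluorescence rise after thallium is added; log ratio against the mean of 0.3% DMSO vehicle wells on the same plate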); conditions: U2OS BacMam BK variants, at 30 µM
# F380Y/beta1 = assay: as above; conditions: U2OS BacMam BK variants, at 30 µM
# F380Y/beta2Delta = assay: as above; conditions: U2OS BacMam BK variants, at 30 µM
# F380Y/beta4 = assay: as above; conditions: U2OS BacMam BK variants, at 30 µM
# [39] = target: Calcium-activated potassium channel subunit alpha-1 (Homo sapiens) + Leucine-rich repeat-containing protein 26 (Homo sapiens) (UniProt Q12791+Q2I0M4); assay: as above; conditions: U2OS BacMam BK variants, F380Y/Slo1WT/gamma1, at 30 µM
# Chain of Calcium-activated potassium channel subunit alpha-1 (Homo sapiens) + Leucine-rich repeat-containing protein 26 (Homo sapiens) (Q2I0M4 whole entry, looked up, one chain of several): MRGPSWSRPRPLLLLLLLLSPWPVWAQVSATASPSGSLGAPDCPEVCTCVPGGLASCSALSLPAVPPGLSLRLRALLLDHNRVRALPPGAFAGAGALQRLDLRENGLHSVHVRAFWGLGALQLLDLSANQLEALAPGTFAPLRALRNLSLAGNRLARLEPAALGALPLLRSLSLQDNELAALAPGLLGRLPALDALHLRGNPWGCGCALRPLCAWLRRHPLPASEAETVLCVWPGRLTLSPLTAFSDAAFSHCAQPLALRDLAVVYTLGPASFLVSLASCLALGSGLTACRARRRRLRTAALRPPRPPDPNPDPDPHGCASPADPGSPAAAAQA
# R275C = assay: as above; conditions: U2OS BacMam BK variants, at 30 µM
# R275C/beta1 = assay: as above; conditions: U2OS BacMam BK variants, at 30 µM
# R275C/beta2Delta = assay: as above; conditions: U2OS BacMam BK variants, at 30 µM
# R275C/beta4 = assay: as above; conditions: U2OS BacMam BK variants, at 30 µM
# R275C/Slo1WT/beta2 = assay: as above; conditions: U2OS BacMam BK variants, at 30 µM
smiles,measurement,setting,value
Nc1nc2ccc(OC(F)(F)F)cc2s1,fluorescence slope change,[1],60.6% (active)
same,period change,[2],0.11 h (inactive)
same,survival,[3],22.5 (inactive)
same,inhibition,[4],-3% (inactive)
same,fluorescence ratio (interference),[5],0.9 (inactive)
same,fluorescence ratio,[6],0.95 (inactive)
same,inhibition,[7],-5.94% (inactive)
same,inhibition,[8],-0.87% (inactive)
same,fluorescence ratio,[9],0.87 (inactive)
same,z-score,[10],1.45 (inactive)
same,nuclear beta-catenin stimulation,[11]; at 10 µM,0.7% (inactive)
same,nuclear beta-catenin stimulation,"[11]; stimulation, at 2 µM",-0.8%
same,insulin secretion stimulation,[12],-2.4% (inactive)
same,viability decrease,[13],32.5% (inactive)
same,tube area decrease,[14],34% (inactive)
same,GLP1 secretion stimulation,[15],0.6% (inactive)
same,inhibition of viability,[16],21.7% (inactive)
same,viability decrease (inhibition),[17],88.8% (active)
same,viability decrease (inhibition),[18],47.1% (inactive)
same,inhibition,[19],2.66% (inactive)
same,mean signal,[20],260 (inactive)
same,red/green cell ratio (normalised),"[21]; actives lie on both sides, counts scaled to control wells, 1 = unselective",1.07 (inactive)
same,normalised cell number,[21]; measured here: epithelial PC-3E GFP cell survival,1.04
same,normalised cell number,[21]; measured here: mesenchymal TEM4-18 mCherry cell survival,1.11
same,remaining activity,[22],83.1% (inactive)
same,outcome,[23],inactive
same,outcome,[24],inactive
same,outcome,[25],inactive
same,outcome,[26],inactive
same,outcome,[27],inactive
same,IC50,[28],20.9 µM (active)
same,outcome,[29],inactive
same,z-score,"[30]; MELAS cybrid survival, CellTiter-Glo 48 h, stronger effect = higher value",0.0258 (inactive) and 0.56 (inactive) and -1.11 (inactive)
same,z-score,"[30]; Rieske KO mouse fibroblast survival, CellTiter-Glo 72 h",0.111 and -0.202 and -1.33
same,remaining NAD,[31],10 nM (inactive)
CC1(C)O[C@@H]2C[C@H]3[C@@H]4CCC5=CC(=O)C=C[C@]5(C)[C@@]4(F)[C@@H](O)C[C@]3(C)[C@]2(C(=O)CO)O1,parasite load remaining,[32],89.9% (inactive)
same,viability,[32],87.8%
same,fluorescence ratio,[6],0.99 (inactive)
same,inhibition,[7],-0.45% (inactive)
same,inhibition,[8],4.1% (inactive)
same,fluorescence ratio,[9],0.99 (inactive)
same,nuclear beta-catenin stimulation,[11]; at 10 µM,-0.5% (inactive)
same,nuclear beta-catenin stimulation,"[11]; stimulation, at 2 µM",3.8%
same,insulin secretion stimulation,[12],3.4% (inactive)
same,viability decrease,[13],21.8% (inactive)
same,tube area decrease,[14],0.2% (inactive)
same,GLP1 secretion stimulation,[15],-1% (inactive)
same,inhibition of viability,[16],8.4% (inactive)
same,viability decrease (inhibition),[17],34.9% (inactive)
same,viability decrease (inhibition),[18],-6.5% (inactive)
same,inhibition,[19],10.8% (inactive)
same,outcome,[23],inactive
same,outcome,[24],inactive
same,outcome,[33],inactive
same,outcome,[26],inactive
same,outcome,[34],inactive
same,outcome,[27],inactive
same,outcome,[35],inactive
same,outcome,[28],inactive
same,fold change,"[36]; stronger effect = lower value, cell number ratio, induced over uninduced",0.992 (inactive)
same,fold change,[36]; measured here: relative caspase fold change +Dox/-Dox,0.777
same,cell count,"[36]; measured here: total cells with miR-34 induction, stronger effect = lower value",7390
same,cell count,[36]; measured here: total cells without miR-34 induction,7450
same,remaining NAD,[31],10 nM (inactive)
same,luciferase signal,[37],36 AU (inactive)
same,z-score,[38],0.21 (inactive)
same,log fold change Tl+ flux,F380Y,0.0424 (inactive)
same,log fold change Tl+ flux,F380Y/beta1,0.0642 (inactive)
same,log fold change Tl+ flux,F380Y/beta2Delta,-0.014 (inactive)
same,log fold change Tl+ flux,F380Y/beta4,0.0499 (inactive)
same,log fold change Tl+ flux,[39],0.106 (active)
same,log fold change Tl+ flux,R275C,-0.0106 (inactive)
same,log fold change Tl+ flux,R275C/beta1,0.0867 (inactive)
same,log fold change Tl+ flux,R275C/beta2Delta,0.0611 (inactive)
same,log fold change Tl+ flux,R275C/beta4,-0.0125 (inactive)
same,log fold change Tl+ flux,R275C/Slo1WT/beta2,-0.102 (inactive)
